# In PMC11062922 (Nature Chemical Biology, 2023):
# Where two headings read alike, the source gives them in different places.
# Columns and labels:
# Design in all cases: species or system human, MV4-11 + K-562 + COLO205 + SK-N-BE2 + OVCAR-8
# ACVR2B = conditions: read-out: apparent Kd; compound concentrations: 100 nM and 1000 nM (sheet 'Samples'), CATDS: 3.5760557024692601E-2; n = 1
# AURKA = conditions: read-out: apparent Kd; compound concentrations: 100 nM and 1000 nM (sheet 'Samples'), CATDS: 0.17816442953383199; n = 1
# AURKB = conditions: read-out: apparent Kd; compound concentrations: 100 nM and 1000 nM (sheet 'Samples'), CATDS: 0.16275021162643; n = 1
# CDKL5 = conditions: read-out: apparent Kd; compound concentrations: 100 nM and 1000 nM (sheet 'Samples'), CATDS: 3.9289785265400001E-2; n = 1
# FGFR1 = conditions: read-out: apparent Kd; compound concentrations: 100 nM and 1000 nM (sheet 'Samples'), CATDS: 3.3147223570266997E-2; n = 1
# FLT3 = conditions: read-out: apparent Kd; compound concentrations: 100 nM and 1000 nM (sheet 'Samples'), CATDS: 3.2008123306219403E-2; n = 1
# FLT4 = conditions: read-out: apparent Kd; compound concentrations: 100 nM and 1000 nM (sheet 'Samples'), CATDS: 9.9526112559891702E-2; n = 1
# GSK3A = conditions: read-out: apparent Kd; compound concentrations: 100 nM and 1000 nM (sheet 'Samples'), CATDS: 0.17602991696345399; n = 1
# GSK3B = conditions: read-out: apparent Kd; compound concentrations: 100 nM and 1000 nM (sheet 'Samples'), CATDS: 0.14122707507865501; n = 1
# MAP3K1 = conditions: read-out: apparent Kd; compound concentrations: 100 nM and 1000 nM (sheet 'Samples'), CATDS: 3.7364470577418298E-2; n = 1
# MAP3K5 = conditions: read-out: apparent Kd; compound concentrations: 100 nM and 1000 nM (sheet 'Samples'), CATDS: 2.9017198987143701E-2; n = 1
# MAPK10 = conditions: read-out: apparent Kd; compound concentrations: 100 nM and 1000 nM (sheet 'Samples'), CATDS: 3.1635267678624499E-2; n = 1
# MAPK9 = conditions: read-out: apparent Kd; compound concentrations: 100 nM and 1000 nM (sheet 'Samples'), CATDS: 4.3387929743655899E-2; n = 1
# NQO2 = conditions: read-out: apparent Kd, n = 1
# NUAK1 = conditions: read-out: apparent Kd; compound concentrations: 100 nM and 1000 nM (sheet 'Samples'), CATDS: 3.13847647871121E-2; n = 1
# PLK4 = conditions: read-out: apparent Kd; compound concentrations: 100 nM and 1000 nM (sheet 'Samples'), CATDS: 5.2678675037883101E-2; n = 1
# PRKAA2 = conditions: read-out: apparent Kd; compound concentrations: 100 nM and 1000 nM (sheet 'Samples'), CATDS: 3.01302788001056E-2; n = 1
# RET = conditions: read-out: apparent Kd; compound concentrations: 100 nM and 1000 nM (sheet 'Samples'), CATDS: 5.3147422630729399E-2; n = 1
# SLK = conditions: read-out: apparent Kd; compound concentrations: 100 nM and 1000 nM (sheet 'Samples'), CATDS: 2.96585498316322E-2; n = 1
# STK10 = conditions: read-out: apparent Kd; compound concentrations: 100 nM and 1000 nM (sheet 'Samples'), CATDS: 4.4384834768784902E-2; n = 1
# STK16 = conditions: read-out: apparent Kd; compound concentrations: 100 nM and 1000 nM (sheet 'Samples'), CATDS: 3.04344636095151E-2; n = 1
# TEC = conditions: read-out: apparent Kd; compound concentrations: 100 nM and 1000 nM (sheet 'Samples'), CATDS: 3.6245892865131898E-2; n = 1
# TTN = conditions: read-out: apparent Kd; compound concentrations: 100 nM and 1000 nM (sheet 'Samples'), CATDS: 3.6738161320686101E-2; n = 1
# ACVR1B = conditions: read-out: apparent Kd; compound concentrations:100 nM and 1000 nM (sheet 'Samples'); n = 1
# PIP4K2C = conditions: read-out: apparent Kd; compound concentrations:100 nM and 1000 nM (sheet 'Samples'); n = 1
# TGFBR1 = conditions: read-out: apparent Kd; compound concentrations:100 nM and 1000 nM (sheet 'Samples'); n = 1
# ADCK1 = conditions: read-out: apparent Kd; compound concentrations: 100 nM and 1000 nM (sheet 'Samples'), CATDS: 9.92203055838001E-2; n = 1
# AKT1 = conditions: read-out: apparent Kd; compound concentrations: 100 nM and 1000 nM (sheet 'Samples'), CATDS: 2.85422229355832E-2; n = 1
# AKT2 = conditions: read-out: apparent Kd; compound concentrations: 100 nM and 1000 nM (sheet 'Samples'), CATDS: 2.77493450407107E-2; n = 1
# CDC42BPG = conditions: read-out: apparent Kd; compound concentrations: 100 nM and 1000 nM (sheet 'Samples'), CATDS: 4.9906722196616002E-2; n = 1
# CLK1 = conditions: read-out: apparent Kd; compound concentrations: 100 nM and 1000 nM (sheet 'Samples'), CATDS: 3.0057021324399399E-2; n = 1
# CLK4 = conditions: read-out: apparent Kd; compound concentrations: 100 nM and 1000 nM (sheet 'Samples'), CATDS: 3.6459308399585902E-2; n = 1
# CSNK1A1 = conditions: read-out: apparent Kd; compound concentrations: 100 nM and 1000 nM (sheet 'Samples'), CATDS: 2.8495259280969999E-2; n = 1
# CSNK2A1;CSNK2A3 = conditions: read-out: apparent Kd; compound concentrations: 100 nM and 1000 nM (sheet 'Samples'), CATDS: 2.5783405582401799E-2; n = 1
# HSP90AA1 = conditions: read-out: apparent Kd; compound concentrations: 100 nM and 1000 nM (sheet 'Samples'), CATDS: 2.5840975218280202E-2; n = 1
# IARS = conditions: read-out: apparent Kd; compound concentrations: 100 nM and 1000 nM (sheet 'Samples'), CATDS: 2.4824684596515999E-2; n = 1
# ILK = conditions: read-out: apparent Kd; compound concentrations: 100 nM and 1000 nM (sheet 'Samples'), CATDS: 2.4595530906688499E-2; n = 1
# LATS1 = conditions: read-out: apparent Kd; compound concentrations: 100 nM and 1000 nM (sheet 'Samples'), CATDS: 4.0745202540463502E-2; n = 1
# MAPK11 = conditions: read-out: apparent Kd; compound concentrations: 100 nM and 1000 nM (sheet 'Samples'), CATDS: 3.2120600016528701E-2; n = 1
# MAPK14 = conditions: read-out: apparent Kd; compound concentrations: 100 nM and 1000 nM (sheet 'Samples'), CATDS: 2.84299118528781E-2; n = 1
# MELK = conditions: read-out: apparent Kd; compound concentrations: 100 nM and 1000 nM (sheet 'Samples'), CATDS: 2.8403307321335999E-2; n = 1
# PKN1 = conditions: read-out: apparent Kd; compound concentrations: 100 nM and 1000 nM (sheet 'Samples'), CATDS: 3.7770198987071901E-2; n = 1
# PKN2 = conditions: read-out: apparent Kd; compound concentrations: 100 nM and 1000 nM (sheet 'Samples'), CATDS: 2.64555223020508E-2; n = 1
# PRKACA = conditions: read-out: apparent Kd; compound concentrations: 100 nM and 1000 nM (sheet 'Samples'), CATDS: 4.8150008864783198E-2; n = 1
# PRKACB = conditions: read-out: apparent Kd; compound concentrations: 100 nM and 1000 nM (sheet 'Samples'), CATDS: 3.8489694396370601E-2; n = 1
# PRKCA = conditions: read-out: apparent Kd; compound concentrations: 100 nM and 1000 nM (sheet 'Samples'), CATDS: 2.8417130340745399E-2; n = 1
# PRKCD = conditions: read-out: apparent Kd; compound concentrations: 100 nM and 1000 nM (sheet 'Samples'), CATDS: 2.7001587668499999E-2; n = 1
# PRKG1 = conditions: read-out: apparent Kd; compound concentrations: 100 nM and 1000 nM (sheet 'Samples'), CATDS: 5.7321528324025303E-2; n = 1
# PYGL = conditions: read-out: apparent Kd; compound concentrations: 100 nM and 1000 nM (sheet 'Samples'), CATDS: 2.4948391152713498E-2; n = 1
# RIOK2 = conditions: read-out: apparent Kd; compound concentrations: 100 nM and 1000 nM (sheet 'Samples'), CATDS: 4.2618907121449799E-2; n = 1
# ROCK1 = conditions: read-out: apparent Kd; compound concentrations: 100 nM and 1000 nM (sheet 'Samples'), CATDS: 5.0643849743389702E-2; n = 1
# ROCK2 = conditions: read-out: apparent Kd; compound concentrations: 100 nM and 1000 nM (sheet 'Samples'), CATDS: 5.2344501044754001E-2; n = 1
# RPS6KB1 = conditions: read-out: apparent Kd; compound concentrations: 100 nM and 1000 nM (sheet 'Samples'), CATDS: 2.7290145261830101E-2; n = 1
# SYK = conditions: read-out: apparent Kd; compound concentrations: 100 nM and 1000 nM (sheet 'Samples'), CATDS: 2.51844401612667E-2; n = 1
# T10 = tested on: T1, T10; conditions: read-out: apparent Kd; compound concentrations: 100 nM and 1000 nM (sheet 'Samples'), CATDS: 2.6247989636004901E-2; n = 1
# T1 construct: gene NAT10
compound,measurement,setting,value
Cc1[nH]nc2c1N=C(c1ccccc1F)c1cc(C(N)=O)ccc1N2 [RO0282586-000],potency estimated from few doses,ACVR2B,1 µM
same,potency estimated from few doses,AURKA,0.03 µM
same,potency estimated from few doses,AURKB,0.0345 µM
same,potency estimated from few doses,CDKL5,0.749 µM
same,potency estimated from few doses,FGFR1,1.3 µM
same,potency estimated from few doses,FLT3,1.48 µM
same,potency estimated from few doses,FLT4,0.0828 µM
same,potency estimated from few doses,GSK3A,0.0305 µM
same,potency estimated from few doses,GSK3B,0.0436 µM
same,potency estimated from few doses,MAP3K1,0.873 µM
same,potency estimated from few doses,MAP3K5,2.23 µM
same,potency estimated from few doses,MAPK10,1.55 µM
same,potency estimated from few doses,MAPK9,0.564 µM
same,potency estimated from few doses,"NQO2; compound concentrations: 100 nM and 1000 nM (sheet 'Samples'), CATDS: 5.8964681911963503E-2",0.259 µM
same,potency estimated from few doses,NUAK1,1.6 µM
same,potency estimated from few doses,PLK4,0.34 µM
same,potency estimated from few doses,PRKAA2,1.89 µM
same,potency estimated from few doses,RET,0.333 µM
same,potency estimated from few doses,SLK,2.02 µM
same,potency estimated from few doses,STK10,0.53 µM
same,potency estimated from few doses,STK16,1.81 µM
same,potency estimated from few doses,TEC,0.96 µM
same,potency estimated from few doses,TTN,0.92 µM
O=C(c1ccc(-c2cc(-c3c[nH]nc3-c3ccccn3)ccn2)cc1)N1CCCC1 [GW792479X],potency estimated from few doses,ACVR1B,0.27 µM
same,potency estimated from few doses,NQO2; compound concentrations:100 nM and 1000 nM (sheet 'Samples'),1.39 µM
same,potency estimated from few doses,PIP4K2C,1.65 µM
same,potency estimated from few doses,TGFBR1,0.118 µM
CN(C)CCNS(=O)(=O)c1ccc(-c2ccnc3[nH]ccc23)cc1 [GSK977620A],potency estimated from few doses,ADCK1,0.145 µM
same,potency estimated from few doses,AKT1,1.48 µM
same,potency estimated from few doses,AKT2,1.6 µM
same,potency estimated from few doses,CDC42BPG,0.449 µM
same,potency estimated from few doses,CLK1,1.3 µM
same,potency estimated from few doses,CLK4,0.827 µM
same,potency estimated from few doses,CSNK1A1,1.49 µM
same,potency estimated from few doses,CSNK2A1;CSNK2A3,1.99 µM
same,potency estimated from few doses,HSP90AA1,1.98 µM
same,potency estimated from few doses,IARS,2.25 µM
same,potency estimated from few doses,ILK,2.33 µM
same,potency estimated from few doses,LATS1,0.658 µM
same,potency estimated from few doses,MAPK11,1.1 µM
same,potency estimated from few doses,MAPK14,1.5 µM
same,potency estimated from few doses,MELK,1.5 µM
same,potency estimated from few doses,PKN1,0.768 µM
same,potency estimated from few doses,PKN2,1.84 µM
same,potency estimated from few doses,PRKACA,0.479 µM
same,potency estimated from few doses,PRKACB,0.738 µM
same,potency estimated from few doses,PRKCA,1.5 µM
same,potency estimated from few doses,PRKCD,1.73 µM
same,potency estimated from few doses,PRKG1,0.352 µM
same,potency estimated from few doses,PYGL,2.22 µM
same,potency estimated from few doses,RIOK2,0.602 µM
same,potency estimated from few doses,ROCK1,0.437 µM
same,potency estimated from few doses,ROCK2,0.412 µM
same,potency estimated from few doses,RPS6KB1,1.68 µM
same,potency estimated from few doses,SYK,2.15 µM
same,potency estimated from few doses,T10,1.89 µM
